From PubChem BioAssay (NCI)
Compounds without any hit were thinned out: in the full panel of roughly 83,000, 20% have a hit.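 96-well plates, one dose, 48 hours. Percent growth reported; active if below 10.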 Unmarked numbers belong to inactive results. Active and inactive are the calls of the source.

Legend:
Test in all cases: NCI-60 one-dose screen, 48 h (100 = growth as untreated, 0 = no growth, -100 = all killed)
Details in all cases: 10 µM unless noted
T-47D breast = system: T-47D breast
BT-549 breast = system: BT-549 breast
MDA-MB-435 melanoma = system: MDA-MB-435 melanoma
SW-620 colon = system: SW-620 colon
MCF7 breast = system: MCF7 breast
HCT-116 colon = system: HCT-116 colon
HCC-2998 colon = system: HCC-2998 colon
KM12 colon = system: KM12 colon

Compound	growth (T-47D breast)	growth (BT-549 breast)	growth (MDA-MB-435 melanoma)	growth (SW-620 colon)	growth (MCF7 breast)	growth (HCT-116 colon)	growth (HCC-2998 colon)	growth (KM12 colon)
CCCCCc1c(C)[nH]c(/C=C2\N=C(c3ccc[nH]3)C=C2OCc2ccccc2)c1C	-77.7% [100 µM] (active)	-94.6% [100 µM] (active)	-93.9% [100 µM] (active)	-34.7% [100 µM] (active)	-73% [100 µM] (active)	-94.7% [100 µM] (active)	-87.8% [100 µM] (active)	-80.9% [100 µM] (active)
C[N+]1(C)C2CC[C@@H]1CC(OC(=O)C(O)c1ccccc1)C2 (stereo partly specified)	109%	99.6%	99.1%	109%	106%	102%	96.6%	109%
O=C(NN1C(=O)c2cc(C(=O)O)c(C(=O)O)cc2C1=O)c1ccncc1	102%	103%	114%	101%	98.3%	106%	103%	111%
CCOC(=O)CCC(=O)O[C@H]1[C@H](O[C@@H]2[C@@H](C)[C@H](O[C@H]3C[C@@](C)(OC)[C@@H](O)[C@H](C)O3)[C@@H](C)C(=O)O[C@H](CC)[C@@](C)(O)[C@H](O)[C@@H](C)C(=O)[C@H](C)C[C@@]2(C)O)O[C@H](C)C[C@@H]1N(C)C	97.1%	97.3%	105%	107%	113%	99.7%	105%	111%
CCOc1cc(/C=C/C(=O)CC(=O)/C=C/c2ccc(OC(=O)CNCCN(CC)CC)c(OCC)c2)ccc1OC(=O)CNCCN(CC)CC	36.9%	-77.2% (active)	-21.6% (active)	-58.1% (active)	7.36% (active)	-84.7% (active)	-71.2% (active)	-60.2% (active)
Clc1ccc(C2c3ccccc3-c3nccn32)c(Cl)c1 (stereo unspecified)	56.2%	83.8%	89.6%	85.4%	80.5%	49%	99%	79.2%
Cc1nn(-c2nc3ccccc3s2)c(C)c1Oc1ccccc1O	87.1%	63%	72.4%	47.8%	81.7%	27.4%	250%	63.6%
COc1ccc(C2=NN(C(C)=O)C(c3cccc(Nc4ccnc5cc(Cl)ccc45)c3)C2)cc1 (stereo unspecified)	37.5%	50.4%	41.4%	74.4%	37.4%	44.3%	83.1%	54.1%
COc1cc(/C=N/OC(=O)Nc2ccccc2)cc(OC)c1OC	100%	105%	124%	108%	108%	94.3%	106%	113%
CC(=O)c1nn(-c2ccccc2)c(=Nc2ccccc2)cc1C	88.2%	99%	112%	104%	93.4%	98.2%	100%	99%
COc1cnc2c(c1)C(=O)c1c-2n(CCCN2CCNCC2)c(=O)c2cc(F)ccc12	9.02% (active)	4.74% (active)	-41.3% (active)	-53.7% (active)	11.7%	-82.5% (active)	2.69% (active)	-13.1% (active)
O=C(O)CCC(=O)OC[C@@H](NC(=O)C(Cl)Cl)[C@H](O)c1ccc([N+](=O)[O-])cc1	95%	89.6%	101%	108%	97.2%	92.3%	100%	103%
O=C(Nc1nc(-c2ccc(Cl)cc2)cs1)c1cc(-c2ccc(Br)cc2)nc2ccc(Cl)cc12	53%	-15.9% (active)	-21.6% (active)	34.9%	16.4%	5.84% (active)	109%	24.8%
COc1cccc(N2CCN(c3cccc(C)n3)CC2)c1	115%	105%	95.1%	110%	95.4%	91%	107%	110%
COC(=O)[C@H](Cc1cn(C)cn1)NC(=O)[C@@H](NC(=O)Nc1cc(C(F)(F)F)cc(C(F)(F)F)c1)C(C)C	-71.8% [100 µM] (active)	-98% [100 µM] (active)	-87.3% [100 µM] (active)	-47.5% [100 µM] (active)	-64.1% [100 µM] (active)	-91.6% [100 µM] (active)	-86.7% [100 µM] (active)	-88.7% [100 µM] (active)
O=Cc1ccccc1C(=O)O	97.2%	102%	96.6%	102%	93.7%	99.6%	98.1%	97.9%

Compound	growth (T-47D breast)	growth (BT-549 breast)	growth (MDA-MB-435 melanoma)	growth (SW-620 colon)	growth (MCF7 breast)	growth (HCT-116 colon)	growth (HCC-2998 colon)	growth (KM12 colon)
N=C1c2nc3n(c2C(=O)c2nc4n(c21)CCCCC4)CCCCC3	116%	110%	111%	105%	94.5%	107%	112%	106%
Cn1c(N2N=C(c3ccc(Cl)cc3)CC2c2ccccc2)nc(-c2ccccc2)c(C#N)c1=O (stereo unspecified)	64.4%	88.1%	83.6%	77.1%	62.1%	51%	82.3%	78.3%
Cc1ccccc1NC(=O)N/C(N)=N/c1nc2ccccc2s1	61.1%	-2.9% (active)	-11.4% (active)	25.8%	19%	10.2%	17.2%	14.9%
COC(=O)[C@H](Cc1cn(C)cn1)NC(=O)[C@H](C)NC(=O)Nc1cc(C(F)(F)F)cc(C(F)(F)F)c1	-58.7% [100 µM] (active)	-91.6% [100 µM] (active)	-86.7% [100 µM] (active)	-27.4% [100 µM] (active)	-60% [100 µM] (active)	-84.2% [100 µM] (active)	-88.9% [100 µM] (active)	-70.8% [100 µM] (active)
O=C1/C=C/[C@@H](O)[C@@H]2C[C@@H](O)C[C@H]2/C=C/CCC[C@H](CO)O1	32.5%	20.1%	18.5%	10.5%	-2.04% (active)	2.08% (active)	-22.5% (active)	2.96% (active)
COc1cc(C2=NN(C=O)C(c3cccc(Nc4ccnc5cc(Cl)ccc45)c3)C2)cc(OC)c1OC (stereo unspecified)	63.2%	61.5%	84.5%	88.6%	68.8%	62.6%	107%	91%
Cc1n(Cc2ccc3ccccc3c2)c2ccccc2[n+]1Cc1ccc2ccccc2c1	-3.2% (active)	-79.7% (active)	-72.8% (active)	-60.7% (active)	-70.9% (active)	-91% (active)	-87% (active)	-77.7% (active)
O=C(Nc1cccc(-n2cc(-c3ccncc3)c(-c3cc(O)cc(Cl)c3)n2)c1)Nc1ccc(Cl)c(Cl)c1	-5.53% (active)	0.544% (active)	-33.3% (active)	-33.8% (active)	2.74% (active)	-57.3% (active)	0.568% (active)	2.26% (active)
Cc1ccc(OCC(=O)Nc2ccc(Oc3ccccc3)cc2)c([N+](=O)[O-])n1	23.4%	98.5%	96.7%	96.8%	58.3%	69.8%	81.1%	93.8%
C/C(=C\CCc1ccsc1)CC/C=C(\C)CCCN1CCSCC1	70.1%	97.1%	85.9%	92%	90.9%	77.7%	96.4%	84.3%
Cc1nn(-c2ccccc2)cc1/C=C1\SC(N2CCCCC2)=NC1=O	82.4%	88.2%	92%	79.8%	55.8%	46.7%	94.5%	103%
c1ccc(-c2oc(-c3ccccc3)c3ccccc23)cc1	101%	96.5%	107%	109%	122%	108%	107%	105%
COc1ccc(/C=C2\CCc3ccccc3C2=O)cc1	92.5%	97.9%	9.53% (active)	66.9%	85.7%	94.3%	80.4%	44.6%
O=C(CC1Sc2ccccc2NC1=O)NNc1cccc(Cl)c1Cl (stereo unspecified)	73%	89.1%	95.4%	87.3%	92.4%	87%	88.5%	82.7%
COc1c(Br)cc(C(c2cc(Br)c(OC)c(Br)c2)c2ccccc2C(=O)O)cc1Br	93.6%	82.8%	104%	99.9%	96.5%	90.2%	97.8%	103%
COc1cc(/C=C/C(=O)C(C(=O)/C=C/c2ccc(OC(=O)CCNC34CC5CC(CC(C5)C3)C4)c(OC)c2)C(=O)CCNC23CC4CC(CC(C4)C2)C3)ccc1OC(=O)CCNC12CC3CC(CC(C3)C1)C2 (stereo unspecified)	41.6%	-24.2% (active)	-29.9% (active)	-22.7% (active)	14.4%	-48.8% (active)	-48% (active)	-5.8% (active)
